# HT1080 IDH1KD tx – HT-1080 IDH1 knockdown cell toxicity (counter line); HT-1080 IDH1 knockdown viability, ATP luminescence, 48 h; Potency, µM (doses to about 46.1 µM), most hits filed as cytotoxic; 360,000 tested, 2% active; AID 686971
#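 CellTiter-Glo luminescence after 48 h compound exposure at 37 degrees C of IDH1-knockdown HT-1080 cells in 5% FBS RPMI. %Activity scaled between DMSO wells and cell-free media wells, with curves fitted and assigned curve classes.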
# DT40 TDP1 no CPT – qHTS for Inhibitors of human tyrosyl-DNA phosphodiesterase 1 (TDP1): qHTS in cells in absence of CPT. AID 686978, 2013. Potency, µM (titrated, usually from 46.2 µM), usual class: inhibitors. 420,000 tested, 15% active. DT40 Tdp1-/- hTDP1 cells, no CPT, ATP luminescence, 48 h; note: nearly all actives have a fitted effect of over 55% in size
#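 Stably hTDP1-transfected Tdp1-null chicken DT40 cells were treated with library compounds minus camptothecin and grown for at least 48 hr at 37 °C, after which cellular ATP was quantified by luminescence.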
# KB-3-1 tox – KB-3-1 parental cell cytotoxicity; KB-3-1 viability, CellTiter-Glo ATP luminescence, 72 h; Potency, µM (top dose mostly 46.1 µM), actives largely listed as cytotoxic; 400,000 tested, 1.4% active; AID 1347075; note: nearly all actives have a fitted effect of over 60% in size
#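 Using CellTiter-Glo luminescence, growth of non-resistant KB-3-1 adenocarcinoma cells is assessed 72 h after pin-tool compound addition at 37 °C. Normalized responses across the concentration series yield fitted curves.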
# HT1080-NT tox – kills 2HG-producing HT-1080-NT fibrosarcoma cells; HT-1080-NT fibrosarcoma viability, CellTiter-Glo ATP luminescence, 48 h; AID 686970; Potency, µM (top dose mostly 46.1 µM), usual class: cytotoxic; 360,000 tested, 1.6% active;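 note: NT is the 2HG producing partner of a matched IDH1 knockdown line; nearly all actives have a fitted effect of over 55% in size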
#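 Compounds were tested in concentration-response format on HT-1080-NT cells for 48 hours at 37 degrees C. Cell viability came from CellTiter-Glo luminescence; curves were classified by r2, response magnitude and activity.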
# KB-V1 MDR tox – kills drug-selected multidrug resistant KB-V1 cells; KB-V1 MDR cells viability, CellTiter-Glo, 72 h; 400,000 tested, 3.4% active; Potency, µM (titrated, usually from 46.1 µM), most hits filed as cytotoxic; note: nearly all actives have a fitted effect of over 60% in size
#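 Cytotoxicity via CellTiter-Glo luminescence after 72 h compound exposure at 37 degrees C. Cells: drug-selected KB-V1 line, DMEM phenol-red free plus 10% FBS. Compounds tested at multiple concentrations; normalized data fitted to concentration-effect curves.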
# DT40 TDP1 CPT – growth inhibition of DT40 Tdp1-/-;hTDP1 cells with camptothecin (screen for TDP1 inhibitors); AID 686979; Potency, µM (series often up to 46.2 µM), most hits filed as inhibitors; chicken DT40 Tdp1-/-;hTDP1 cells + 20 nM CPT, ATP luminescence, 48 h; 420,000 tested, 12% active; note: nearly all actives have a fitted effect of over 55% in size
#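 Chicken DT40 Tdp1-/- cells complemented with human TDP1, 400 cells/well, exposed to compounds plus 20 nM camptothecin for at least 48 h at 37 C; viability read as ATP content by CellTiter-Glo luminescence.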
# Numbers stand for hits; - = inactive; ? = inconclusive; . = not tested or not shown; ! = not active in a repeat; [ ] = another dose, or the depositor's remark. Rows were chosen to be rich in hits. Some 19% of all compounds tested hit in one or more screens of this group. Calls come from the whole dose curve; as a rule, active = well fitted curve in the direction sought with a large enough effect; inconclusive = small, poorly fitted or top-dose-only effect, or another doubt; inactive = no such curve, though single readings can be large; an effect the other way counts as inactive or inconclusive.
SMILES,HT1080 IDH1KD tx,DT40 TDP1 no CPT,KB-3-1 tox,HT1080-NT tox,KB-V1 MDR tox,DT40 TDP1 CPT
COc1ccc(Nc2cc(C)c3cc([N+](=O)[O-])ccc3n2)cc1,-,?,-,-,-,?
Cc1ccc(-c2nc3cnccn3c2Nc2ccc3c(c2)OCO3)cc1,-,?,-,-,?,?
Cc1cccc2sc(NNC(=O)c3ccc(S(=O)(=O)N4CC(C)CC(C)C4)cc3)nc12 (stereo unspecified),16µM,7.3µM,?,?,-,13µM
COc1ccc(C=C2SC(=S)N(CCCN3CCOCC3)C2=O)c(OC)c1,-,16µM,-,-,-,?
Cc1ccc(CNC(=O)C2CCCN(S(=O)(=O)c3ccc4c(ccn4C)c3)C2)cc1 (stereo unspecified),.,-,-,.,-,-
Cc1ccc(CN2CCN(Cc3cccc(-n4cccn4)c3)CC2CCO)cc1 (stereo unspecified),-,?,-,-,-,12µM
CCNCc1cc(Cl)c(OCc2ccccc2)c(OCC)c1,?,?,-,16µM,-,?
O=C(NC(NCc1cccnc1)C(Cl)(Cl)Cl)c1cccc2ccccc12 (stereo unspecified),-,15µM,-,-,-,?
Cc1cc([N+](=O)[O-])cnc1NC(C)c1ccccc1 (stereo unspecified),-,-,-,-,-,-
O=c1c(-c2ccccc2)nc2cnc(Nc3ccccc3)nc2n1Cc1cccs1,.,-,.,.,.,-
CCOc1ccccc1C(=O)N1CC(=O)Nc2ccc(Cl)cc2C1c1ccccc1 (stereo unspecified),.,?,-,.,-,21µM
COc1ccc(NC2c3ncccc3C(=O)N2Cc2ccccc2)c(OC)c1 (stereo unspecified),-,-,-,-,-,-
O=C(Cn1nc(-c2ccccc2Cl)ccc1=O)Nc1ccccc1-c1ccccc1,-,18µM,-,-,?,?
CCCNC(=O)CC1C(=O)N(Cc2ccccc2)C(C)c2nc3ccccc3n21 (stereo unspecified),-,-,-,-,-,-
CCNc1ccc(Br)cc(C(=O)/C=C/c2ccc3c(c2)OCO3)c1=O,-,?,-,-,-,29.1µM
COc1ccccc1C(=O)Nc1ccc(-c2nc3cc(C)cc(C)c3o2)cc1,.,-,-,.,-,-
CC(C)(C)n1nnnc1C(c1ccncc1)N1CCN(C2CCCCC2)CC1 (stereo unspecified),-,-,-,-,-,-
COc1ccc(N2CCN(C(c3ccc(C)cc3)c3nnnn3C(C)(C)C)CC2)cc1 (stereo unspecified),.,14µM,-,.,-,?
Cc1cccc(NC(=O)CSc2ncc3c(n2)-c2ccccc2N(Cc2ccc(F)cc2)S3(=O)=O)c1C,.,-,-,.,-,?
O=C(Nc1ccc([N+](=O)[O-])cc1Cl)c1ccccc1O,.,3.2µM,2.9µM!,.,16µM,3.2µM
COc1ccc(C2CC2C(C)=O)cc1 (stereo unspecified),-,-,-,-,-,-
C=C(C)C(=O)Nc1ccc2nn(-c3ccccc3O)nc2c1,-,?,-,-,-,-
COc1ccc(OC)c(N/C(N)=N/c2nc(C)cc(C)n2)c1,-,18µM,-,-,-,?
Cc1ccccc1Cn1cc(NC(=O)COc2ccccc2)cn1,-,-,-,-,-,?
O=C(O)c1cc2ccccc2c2cc(Br)ccc12,-,-,-,-,-,-
SMILES,HT1080 IDH1KD tx,DT40 TDP1 no CPT,KB-3-1 tox,HT1080-NT tox,KB-V1 MDR tox,DT40 TDP1 CPT
O=C(NCCN1CCC(n2c(=O)[nH]c3ccccc32)CC1)c1ccc(Cl)cc1,-,9.2µM,-,?,-,3.7µM
CN(C)C(=O)/C(=C\c1cccc(Oc2ccccc2)c1)NC(=O)c1ccccc1,-,?,-,-,?,16µM
O=C(CSc1cn[nH]n1)Nc1cccc(C(F)(F)F)c1,-,-,-,-,-,-
CC(C)=N/N=C1/NC(=O)C(c2ccccc2)S1 (stereo unspecified),-,16.4µM,-,-,-,?
Cc1ccc(-c2nc3ccccc3o2)cc1NC(=S)NC(=O)c1cc2ccccc2o1,?,15µM,8.2µM,?,-,15µM
O=C(Cc1ccccc1)Nc1ccc(SC(F)F)cc1,-,?,-,-,-,-
CC(=O)c1cccc(-c2ccc3c(c2)C(C)(Cc2ccccc2F)C(=O)N3)c1 (stereo unspecified),?,18µM,-,-,-,26µM
O=C(COC(=O)/C=C/c1ccc(Cl)c(Cl)c1)NC1CCS(=O)(=O)C1 (stereo unspecified),-,18µM,-,-,?,10µM
CC(Oc1ccc(F)cc1F)C(=O)NNC(=S)NCC1CCCO1 (stereo unspecified),-,-,-,-,-,-
Cc1nnc(SCC(=O)Nc2c(Cl)cccc2Cl)n(N)c1=O,-,-,-,-,-,?
O=C(NCCCN1CCOCC1)c1ccc(Sc2ccc(F)cc2)c([N+](=O)[O-])c1,-,16.4µM,-,-,23.1µM,?
COc1ccccc1OCc1ccc(C(=O)NCCN(C)C)o1,-,-,-,-,-,-
COCCNC(=O)CCc1c(C)nc2c(c(C)nn2-c2ccc(C)cc2)c1C,-,18.4µM,-,-,-,?
CCc1ccc2nc(SCC(=O)Nc3ccccc3N3CCOCC3)c(C#N)cc2c1,-,4.1µM,5.2µM,-,5.8µM,4.6µM
CC(C)CNC(=O)C1(C)CCCN1C(=O)c1cc2ccccc2s1 (stereo unspecified),-,-,-,-,-,-
COc1cccc(-c2cncnc2NCCc2cnc[nH]2)c1,.,?,.,.,.,2.6µM
CCc1cc2ccccc2nc1Cl,-,-,-,?,-,-
O=c1[nH]c(NCCO)nc2c1C1(CCCCC1)Cc1ccccc1-2,-[9.24 µM],?,-,?,-,?
O=C(C[n+]1ccccc1Cl)c1ccc(F)cc1,.,-,-,.,-,-
CC(=O)c1cccc(NC(=O)C2Cc3c(-c4cccc(F)c4)ccnc3O2)c1 (stereo unspecified),?,?,-,?,-,18.4µM
Cc1ccc(S(=O)(=O)N2CCCCC2)cc1NC(=O)CCOc1ccccc1,-,?,-,-,?,?
COc1cc(=O)n2c(c1C(=O)N(C)Cc1ccsc1)CCN(Cc1c(C)nc3sccn13)CC2,.,-,.,.,.,-
CCN1CCN(CCC(=O)Nc2cc(OC)ccc2OC)CC1,-,-,-,-,-,-
Cc1cc(C(=O)OCc2nnc(-c3ccccc3)o2)c(C)n1-c1ccccc1,-,21µM,-,-,?,18µM
COc1cccc(N2CCN(C(=O)c3cc4c(=O)n(Cc5cccnc5)ccc4nc3C)CC2)c1,.,-,-,.,-,-
Cc1ccnc(NS(=O)(=O)c2ccc(NC(=O)CSc3nc(-c4ccccc4)cc(=O)[nH]3)cc2)n1,-,-,-,-,-,-
CCOc1ccc(C(=O)NC2CCN(C(=O)Nc3ccc(F)cc3)CC2)cc1,-,-,-,-,-,-
